A short description of test [1]: p53 stabilisation in HPV-positive human cells, imaging, p53-positive nuclei imaging, 24 h, 48 h (AID 1508601). As to conditions: 24/48 h.
Test [2] has as its target Cellular tumor antigen p53 (Homo sapiens) (UniProt P04637). Described as above. Particulars: 24/48 h, stronger effect = higher value.
Where [3] appears, read: measured here: cell number at 24 h, Library stock concentration: 80 uM.
Where [4] appears, read: measured here: cell number at 24 h, Library stock concentration: 400 uM.
Setting [5] is: measured here: cell number at 24 h, Library stock concentration: 2 mM.
[6] abbreviates: measured here: cell number at 24 h, Library stock concentration: 3.33 mM.
The mark [7] stands for this setting: measured here: cell number at 24 h, Library stock concentration: 10 mM.
The mark [8] stands for this setting: measured here: cell number at 48 h, Library stock concentration: 80 uM.
Where [9] appears, read: measured here: cell number at 48 h, Library stock concentration: 400 uM.
Where [10] appears, read: measured here: cell number at 48 h, Library stock concentration: 2 mM.
[11] abbreviates: measured here: cell number at 48 h, Library stock concentration: 3.33 mM.
[12] abbreviates: measured here: cell number at 48 h, Library stock concentration: 10 mM.
The mark [13] stands for this setting: Library stock concentration: 80 uM.
The mark [14] stands for this setting: Library stock concentration: 400 uM.
Setting [15] is: Library stock concentration: 2 mM.
Setting [16] is: Library stock concentration: 3.33 mM.
Setting [17] is: Library stock concentration: 10 mM.
Where [18] appears, read: measured here: p53 positive nuclei at 24 h, Library stock concentration: 80 uM.
Where [19] appears, read: measured here: p53 positive nuclei at 24 h, Library stock concentration: 400 uM.
Setting [20] is: measured here: p53 positive nuclei at 24 h, Library stock concentration: 2 mM.
[21] abbreviates: measured here: p53 positive nuclei at 24 h, Library stock concentration: 3.33 mM.
Where [22] appears, read: measured here: p53 positive nuclei at 24 h, Library stock concentration: 10 mM.
The mark [23] stands for this setting: measured here: cell number at 24 h, concentration not given here.
[24] abbreviates: measured here: cell number at 48 h, concentration not given here.
The mark [25] stands for this setting: measured here: p53 positive nuclei at 24 h, concentration not given here.

About 85 (1%) of roughly 5,700 compounds were called active. The sample holds actives, similar compounds and a random draw of the others, so the mix is not that of the screen. Cut-off read from the data, not from the text of the source: active = p53-positive nuclei above about 36% (passing the limit was not always enough); inactive = the rest.

Sequence of Cellular tumor antigen p53 (Homo sapiens) (P04637 whole entry, looked up): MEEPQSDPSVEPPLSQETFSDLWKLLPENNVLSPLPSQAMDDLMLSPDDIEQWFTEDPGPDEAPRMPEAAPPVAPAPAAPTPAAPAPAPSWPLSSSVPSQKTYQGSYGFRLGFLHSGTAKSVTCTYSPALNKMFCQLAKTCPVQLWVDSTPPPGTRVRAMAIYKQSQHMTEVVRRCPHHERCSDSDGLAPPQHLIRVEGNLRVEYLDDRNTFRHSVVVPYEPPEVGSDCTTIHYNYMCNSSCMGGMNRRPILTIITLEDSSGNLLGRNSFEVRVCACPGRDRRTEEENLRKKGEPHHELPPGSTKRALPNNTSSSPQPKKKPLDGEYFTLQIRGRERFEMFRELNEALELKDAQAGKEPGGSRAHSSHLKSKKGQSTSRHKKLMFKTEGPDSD

Take `CC(C)N(CCCNC(=O)Nc1ccc(C(C)(C)C)cc1)CC1OC(n2cc(Br)c3c(N)ncnc32)C(O)C1O` (stereo unspecified): the nuclei count, normalised in test [1] (setting [3]) turned out to be 105%; in test [1] (setting [4]), 101%; in test [1] (setting [5]), 103%; in test [1] (setting [6]), 115%; in test [1] (setting [7]), 101%; in test [1] (setting [8]), 98.8%. The nuclei count, normalised in test [1] (setting [9]) came to 96.7%; in test [1] (setting [10]) it was 94.7%; in test [1] (setting [11]), 110%; in test [1] (setting [12]), 99.9%. Besides, the p53-positive nuclei, normalised in test [2] (setting [13]) is -0.0631% (inactive); in test [2] (setting [14]), 0.111% (inactive); in test [2] (setting [15]), 0.291% (inactive); in test [2] (setting [16]), -0.109% (inactive); in test [2] (setting [17]), 0.13% (inactive); in test [2] (setting [18]) it was -0.167%. For the same molecule, the p53-positive nuclei, normalised was 0.0144% in test [2] (setting [19]), -0.162% in test [2] (setting [20]), -0.283% in test [2] (setting [21]) and -0.163% in test [2] (setting [22]).

With `CCCC1CC(C(=O)NC(C(C)O)[C@@H]2OC(SC)C(O)C(O)C2O)N(C)C1` (stereo partly specified), the figures for the nuclei count, normalised in test [1] (setting [6]) and in test [1] (setting [11]) were 101% and 102%, respectively. Besides, the p53-positive nuclei, normalised was -0.245% (inactive) in test [2] (setting [16]) and -0.267% in test [2] (setting [21]).

On to `N#CSc1cc(SC#N)c(N)nc1N`, for which the nuclei count, normalised in test [1] (measured here: cell number at 24 h, Library stock concentration: 500 nM) worked out at 108%; in test [1] (measured here: cell number at 24 h, Library stock concentration: 1.5 uM), 116%; in test [1] (measured here: cell number at 24 h, Library stock concentration: 4.6 uM) it was 121%; in test [1] (measured here: cell number at 24 h, Library stock concentration: 13.7 uM), 119%; in test [1] (measured here: cell number at 24 h, Library stock concentration: 41 uM) it was 107%; in test [1] (measured here: cell number at 24 h, Library stock concentration: 123 uM) it was 114%. Also, the nuclei count, normalised in test [1] (measured here: cell number at 24 h, Library stock concentration: 370 uM) worked out at 114%; in test [1] (measured here: cell number at 24 h, Library stock concentration: 1.111 mM), 107%; in test [1] (setting [6]), 97.4%; in test [1] (measured here: cell number at 24 h, Library stock concentration: 3.333 mM), 84.8%; in test [1] (setting [7]), 45.2%; in test [1] (measured here: cell number at 48 h, Library stock concentration: 500 nM), 108%. Besides, the nuclei count, normalised amounted to 111% in test [1] (measured here: cell number at 48 h, Library stock concentration: 1.5 uM); 118% in test [1] (measured here: cell number at 48 h, Library stock concentration: 4.6 uM); 113% in test [1] (measured here: cell number at 48 h, Library stock concentration: 13.7 uM); 108% in test [1] (measured here: cell number at 48 h, Library stock concentration: 41 uM); 113% in test [1] (measured here: cell number at 48 h, Library stock concentration: 123 uM); 74.3% in test [1] (measured here: cell number at 48 h, Library stock concentration: 370 uM). Also, the nuclei count, normalised amounted to 74.4% in test [1] (measured here: cell number at 48 h, Library stock concentration: 1.111 mM); 103% in test [1] (setting [11]); 62.1% in test [1] (measured here: cell number at 48 h, Library stock concentration: 3.333 mM); 21.8% in test [1] (setting [12]). Besides, the p53-positive nuclei, normalised in test [2] (Library stock concentration: 500 nM) is 0.137% (inactive); in test [2] (Library stock concentration: 1.5 uM) it was -0.0213% (inactive); in test [2] (Library stock concentration: 4.6 uM), -0.102% (inactive); in test [2] (Library stock concentration: 13.7 uM) it was 0.047% (inactive); in test [2] (Library stock concentration: 41 uM), 0.227% (inactive); in test [2] (Library stock concentration: 123 uM), -0.098% (inactive). Moreover, the p53-positive nuclei, normalised in test [2] (Library stock concentration: 370 uM) is 0.164% (inactive); in test [2] (Library stock concentration: 1.111 mM), 0.121% (inactive); in test [2] (setting [16]) it was 0.00985% (inactive); in test [2] (Library stock concentration: 3.333 mM), 0.39% (inactive); in test [2] (setting [17]) it was 46.6% (active); in test [2] (measured here: p53 positive nuclei at 24 h, Library stock concentration: 500 nM) it was 0.00877%. Further, the p53-positive nuclei, normalised was -0.00152% in test [2] (measured here: p53 positive nuclei at 24 h, Library stock concentration: 1.5 uM); 0.0386% in test [2] (measured here: p53 positive nuclei at 24 h, Library stock concentration: 4.6 uM); -0.00721% in test [2] (measured here: p53 positive nuclei at 24 h, Library stock concentration: 13.7 uM); 0.497% in test [2] (measured here: p53 positive nuclei at 24 h, Library stock concentration: 41 uM); 0.0549% in test [2] (measured here: p53 positive nuclei at 24 h, Library stock concentration: 123 uM); -0.0579% in test [2] (measured here: p53 positive nuclei at 24 h, Library stock concentration: 370 uM). For the same molecule, the p53-positive nuclei, normalised was 0.00745% in test [2] (measured here: p53 positive nuclei at 24 h, Library stock concentration: 1.111 mM); -0.237% in test [2] (setting [21]); 0.112% in test [2] (measured here: p53 positive nuclei at 24 h, Library stock concentration: 3.333 mM); 76.7% in test [2] (setting [22]).

Regarding `CC/C=C\C/C=C\C/C=C\C/C=C\C/C=C\CCCCCC(=O)O`, the nuclei count, normalised was 100% in test [1] (setting [23]) and 102% in test [1] (setting [24]). Besides, the p53-positive nuclei, normalised in test [2] (concentration not given here) was 0.209% (inactive); in test [2] (setting [25]) it was -0.0279%.

Regarding `CC(Oc1ccc2c(c1)OCO2)C(=O)N(Cc1nccn1C)C(C)C` (stereo unspecified), the nuclei count, normalised in test [1] (setting [23]) came out at 101%; in test [1] (setting [24]), 109%. The figures for the p53-positive nuclei, normalised in test [2] (concentration not given here) and in test [2] (setting [25]) were -0.128% (inactive) and 0.148%, respectively.

For `CCCCc1ccc(N=CNO)c(C)c1`, the nuclei count, normalised in test [1] (setting [3]) came out at 102%; in test [1] (setting [4]) it was 87.8%; in test [1] (setting [5]), 104%; in test [1] (setting [7]), 97.5%; in test [1] (setting [23]), 112%; in test [1] (setting [8]), 102%. The nuclei count, normalised in test [1] (setting [9]) stood at 96.8%; in test [1] (setting [10]), 107%; in test [1] (setting [12]), 103%; in test [1] (setting [24]), 114%. In addition, the p53-positive nuclei, normalised was -0.0421% (inactive) in test [2] (setting [13]); -0.0681% (inactive) in test [2] (setting [14]); -0.128% (inactive) in test [2] (setting [15]); -0.158% (inactive) in test [2] (setting [17]); -0.0134% (inactive) in test [2] (concentration not given here); -0.116% in test [2] (setting [18]). Moreover, the p53-positive nuclei, normalised is 0.0745% in test [2] (setting [19]), 0.0465% in test [2] (setting [20]), 0.123% in test [2] (setting [22]) and -0.0878% in test [2] (setting [25]).

The record behind these values is PubChem BioAssay AID1508601 (ICCB-Longwood Screening Facility, Harvard Medical School, 2020).
